Assay outcomes from PubChem BioAssay.
SNCA expr inhib = reduces expression of the alpha-synuclein gene; AID 1671194; HEK-293 SNCA-luciferase knock-in, luminescence, 24 h; 140,000 tested, 0.17% active; Potency, µM (series often up to 57.2 µM), usual class: inhibitors; note: nearly all actives have a fitted effect of over 45% in size
SNCA viab count = reduces viability of HEK-293 SNCA reporter cells. HEK-293-SNCA-luc viability, GF-AFC fluorescence, 24 h. AID 1671193. 150,000 tested, 0.12% active. Potency, µM (highest dose often 57.1 µM), actives largely listed as cytotoxic; note: nearly all actives have a fitted effect of over 30% in size
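HEK-293-SNCA-luc cells (1500/well) plated 24 h, then exposed 24 h to a dilution series; GF-AFC added 30 min at 37C, fluorescence 405/540 nm; normalised to medium-only and DMSO wells, Hill fit.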
KDM5B inhibitor = blocks human KDM5B histone demethylase activity; Q9UGL1; AID 1347165; 220,000 tested, 2.6% active; Potency, µM (titrated, usually from 57.7 µM), hits mostly inhibitors; KDM5B demethylase, FDH-coupled NADH fluorescence (FDH is formaldehyde dehydrogenase); note: nearly all actives have a fitted effect of over 70% in size
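Here, H3K4me3 peptide (12.5 µM in substrate mix) is demethylated by KDM5BΔAP, 200 nM final, after 10 min compound exposure. Formaldehyde product is coupled through FDH (0.25 U/mL in mix) to NADH fluorescence; 30-min ΔRFU feeds dose-response curves.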
IP6K1 inhibitor = blocks human inositol hexakisphosphate kinase 1 | Q92551 | IP6K1 kinase, ADP-Glo luminescence, 2 h; active compounds read low | activity change, % (series mostly up to about 58 µM) | 140,000 tested, 0.81% active | AID 1645851; in the data active = activity change below about -25%
Target sequence (Q92551 whole entry, looked up): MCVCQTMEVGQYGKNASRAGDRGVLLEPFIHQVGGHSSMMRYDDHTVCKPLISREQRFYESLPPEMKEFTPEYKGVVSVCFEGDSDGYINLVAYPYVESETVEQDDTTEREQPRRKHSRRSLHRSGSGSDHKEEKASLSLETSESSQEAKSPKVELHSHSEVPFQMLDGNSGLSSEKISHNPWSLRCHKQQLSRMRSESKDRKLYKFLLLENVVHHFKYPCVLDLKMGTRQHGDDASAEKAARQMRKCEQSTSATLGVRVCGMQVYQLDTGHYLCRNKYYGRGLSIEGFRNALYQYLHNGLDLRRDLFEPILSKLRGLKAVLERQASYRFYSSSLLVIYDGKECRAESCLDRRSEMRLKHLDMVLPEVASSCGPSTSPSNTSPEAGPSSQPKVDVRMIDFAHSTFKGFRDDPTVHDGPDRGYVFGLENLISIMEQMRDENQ
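ADP-Glo luminescence measures ADP made by human IP6K1 during a 2 h RT reaction with ATP/IP6 (mix at 1.3 mM/130 uM); top library doses 57.5 and 19.1 uM final.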
A number is an active result. Shown are actives, neighbours in structure and some others; about 2.9% of the full set was active somewhere. Unless noted, calls come from the whole dose curve; as a rule, active = well fitted curve in the direction sought with a large enough effect; inconclusive = small, poorly fitted or top-dose-only effect, or another doubt; inactive = no such curve, though single readings can be large; an effect the other way counts as inactive or inconclusive.

Screening Cc1cc(CN2CCC3(CC2)CN(C2CCC2)CC3CO)n(C)n1 (centres undefined) returned SNCA expr inhib inactive, SNCA viab count inactive, KDM5B inhibitor 17.8µM and IP6K1 inhibitor inactive.
Screening Cc1noc(C)c1-c1cc2c(cc(-c3ccccc3)n2C)c(-c2cnn(C)c2)n1 returned SNCA expr inhib inactive, SNCA viab count inactive, KDM5B inhibitor 35µM and IP6K1 inhibitor inactive.
Screening COC(=O)CNC(=O)c1cc(-c2cccnc2)c2nncn2n1 returned SNCA expr inhib inactive, SNCA viab count inactive, KDM5B inhibitor 100µM and IP6K1 inhibitor inactive.
`O=c1c2c(n(Cc3cccnc3)n1CCc1ccccc1)CN(CC1CC1)CC2` gave SNCA expr inhib inconclusive, SNCA viab count inactive, KDM5B inhibitor inconclusive and IP6K1 inhibitor inactive.
Screening Cc1ccccc1C(C)Nc1ccc(S(N)(=O)=O)cc1[N+](=O)[O-] (centres undefined) returned KDM5B inhibitor inactive.
Screening CCCC(=O)NC(C)C(=O)N1CCN(c2ccccn2)CC1 (centres undefined) returned SNCA expr inhib inactive, SNCA viab count inactive, KDM5B inhibitor 25µM and IP6K1 inhibitor inactive.
Cc1ccc(CN2CCN(c3nc(C)ccc3C#N)CC2CCO)cc1 (centres undefined) was read as SNCA expr inhib inactive, SNCA viab count inactive, KDM5B inhibitor 18µM and IP6K1 inhibitor inactive.
`CNc1ncc(C(=O)N2CCCC(CCc3ccc(F)cc3)C2)cn1` (centres undefined) gave SNCA expr inhib inactive, SNCA viab count inactive, KDM5B inhibitor 20µM and IP6K1 inhibitor inactive.
COCc1cc(C[C@@H]2C[C@H](NC(=O)c3ccco3)C2(C)C)no1 was read as SNCA expr inhib inactive, SNCA viab count inactive, KDM5B inhibitor inactive and IP6K1 inhibitor inactive.
Screening Cc1ccc(-c2cc3c(ccn3CC3CCN([S+](C)(=O)[O-])CC3)c(N3CCOCC3)n2)cn1 returned SNCA expr inhib inactive, SNCA viab count inactive, KDM5B inhibitor 32µM and IP6K1 inhibitor inactive.
Screening CCCCNc1ncc(C(=O)O)c(C)n1 returned SNCA expr inhib inactive, SNCA viab count inactive, KDM5B inhibitor 14µM and IP6K1 inhibitor inactive.
CC(=O)Nc1cccc(-c2ccc3c(n2)CN(Cc2ccccc2C)C(=O)CO3)c1 was read as SNCA expr inhib inactive, SNCA viab count inconclusive, KDM5B inhibitor inactive and IP6K1 inhibitor inactive.
For COc1ccc(CNC(=O)C[C@@H]2C[C@@H](C(C)C)[C@H](CNC(C)=O)C=C2C)cc1 the results were SNCA expr inhib inactive, SNCA viab count inactive, KDM5B inhibitor 35.5µM and IP6K1 inhibitor inactive.
Screening COc1cc(C(=O)N2CC[C@@]3(O)CCN(S(C)(=O)=O)C[C@H]3C2)ccn1 returned SNCA expr inhib inactive, SNCA viab count inactive, KDM5B inhibitor inactive and IP6K1 inhibitor inactive.
COc1ccccc1-c1[nH]nc2ncc(-c3ccccc3C)nc12 was read as SNCA expr inhib inactive, SNCA viab count inactive, KDM5B inhibitor 32µM and IP6K1 inhibitor inactive.
For CCc1ccc(CN2CCC(CNC(=O)c3ccc(C)nc3)C2)nc1 (centres undefined) the results were SNCA expr inhib inactive, SNCA viab count inactive, KDM5B inhibitor 16µM and IP6K1 inhibitor inactive.
`O=C(CN1CCN(c2ccccc2)CC1)Nc1cccc2ncccc12` gave KDM5B inhibitor inactive.
For COCC(=O)Nc1ccc(-c2noc([C@@H]3CCCN3Cc3ccc(OC(F)(F)F)cc3)n2)cn1 the results were SNCA expr inhib inactive, SNCA viab count inactive, KDM5B inhibitor inactive and IP6K1 inhibitor inactive.
For O=C(CCC[C@H]1NC[C@@H]2C[C@H]1CN(Cc1ccccc1)C2)NCCc1cccnc1 the results were SNCA expr inhib inactive, SNCA viab count inactive, KDM5B inhibitor inconclusive and IP6K1 inhibitor inactive.
Screening CCOc1ccc(-n2cc(-c3ccccc3)c3c(NC4CCCCC4)ncnc32)cc1 returned SNCA expr inhib inactive, SNCA viab count inactive, KDM5B inhibitor inactive and IP6K1 inhibitor inactive.
O=C(NCCCSc1ccc(F)cc1)C1CCN(C(=O)c2cccs2)CC1 was read as KDM5B inhibitor inactive.
For Cc1ccnc(CC(C)N(C)C(=O)c2cc(-c3cnn(C)c3)nc3ccccc23)c1 (centres undefined) the results were SNCA expr inhib inactive, SNCA viab count inactive, KDM5B inhibitor 22µM and IP6K1 inhibitor inactive.
Cc1ccc(CC(=O)NCc2ccnc(Oc3ccccc3)c2)cc1 was read as KDM5B inhibitor inactive.
`Cc1cc(-c2nccc3c(=O)cc(N(C)C)oc23)ccn1` gave SNCA expr inhib inactive, SNCA viab count inactive, KDM5B inhibitor 32µM and IP6K1 inhibitor inactive.
Cc1ccccc1NC(=O)CSc1nc(=O)[nH]c2c1CCCC2 was read as KDM5B inhibitor inactive.
For O=C(NCCN1CCNC1=O)c1cnc2n1CCN(Cc1nccs1)CC2 the results were SNCA expr inhib inactive, SNCA viab count inactive, KDM5B inhibitor inconclusive and IP6K1 inhibitor inactive.
O=C(NCc1cccc(F)c1)c1nc2c(o1)CCN(Cc1cccc(Cl)c1)CC2 was read as SNCA expr inhib inactive, SNCA viab count inactive, KDM5B inhibitor 35µM and IP6K1 inhibitor inactive.
Screening O=C(NCc1ccc(Cl)nc1)c1cccn2nccc12 returned SNCA expr inhib inconclusive, SNCA viab count inactive, KDM5B inhibitor 35.5µM and IP6K1 inhibitor inactive.
For O=C(c1ccco1)N1CCCCCC1c1nnc(-c2ccccc2)o1 (centres undefined) the results were SNCA expr inhib inactive, SNCA viab count inactive, KDM5B inhibitor inactive and IP6K1 inhibitor inactive.
Screening O=C1CC2(CCN(C(=O)c3ccc4c(c3)OCO4)CC2)Oc2ccccc21 returned SNCA expr inhib inactive, SNCA viab count inactive, KDM5B inhibitor 25µM and IP6K1 inhibitor inactive.
`COc1ccc(-c2c(C)nn3c(NC4CCCCC4)cc(C)nc23)cc1OC` gave KDM5B inhibitor inactive.
`COc1ccc(NC(=O)N2CCc3c(nc4cc(-c5ccccc5)[nH]n4c3=O)C2)c(OC)c1` gave SNCA expr inhib inactive, SNCA viab count inactive, KDM5B inhibitor inconclusive and IP6K1 inhibitor inactive.
Screening CCCNC(=O)Cc1csc2nc(C)c(-c3cc(C)n(-c4ccc(C)cc4)n3)c(=O)n12 returned SNCA expr inhib inactive, SNCA viab count inactive, KDM5B inhibitor 28.2µM and IP6K1 inhibitor inactive.
CCN1CCN(CCNC(=O)c2cccc3c2CCN3C(=O)Nc2ccc(C)cc2)CC1 was read as SNCA expr inhib 13µM, SNCA viab count inactive, KDM5B inhibitor inactive and IP6K1 inhibitor inactive.
`O=C(NCCc1csc(-c2cnccn2)n1)C1CC2(CCNCC2)CN1` (centres undefined) gave SNCA expr inhib inconclusive, SNCA viab count inactive, KDM5B inhibitor 28µM and IP6K1 inhibitor inactive.
`Cc1oc(-c2ccccc2F)nc1Cn1c(SCc2cccc(Cl)c2)nc2ccncc21` gave SNCA expr inhib inconclusive, SNCA viab count inactive, KDM5B inhibitor inactive and IP6K1 inhibitor inactive.
`CNC(=O)N1CCC(C2CCN(C(=O)c3ncoc3-c3cccc(C)c3)C2)CC1` (centres undefined) gave SNCA expr inhib inactive, SNCA viab count inactive and IP6K1 inhibitor inactive.
